Values without a mark were called inactive. For some of these results: Results with a measured potency or affinity are listed apart. Active and inactive are the calls of the source. Unless noted, the rule behind the calls is not given here.
Assays:
[1] = antimalarial activity against Dd2 strain (AID 2302;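 active = growth inhibition above 50% at the single 2 µM test dose, taken to imply half-maximal potency below 2 µM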;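 note: 0% = DMSO untreated growth and 100% = chloroquine plus artemisinin killed control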); conditions: P. falciparum Dd2 in RBCs, LDH growth readout, 72 h; at 2 µM; active compounds read high
[2] = HepG2 cytotoxicity, primary screen, cytotoxicity control for P. falciparum antimalarial project, cell-based, ATP luminescence (AID 2303;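 active = inhibition above 50%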;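 note: 0% = DMSO wells and 100% = digitonin-killed cells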); conditions: HepG2 viability, 24-48 h, at 10 µM, active compounds read high
[3] = molecular target: L-lactate dehydrogenase (Plasmodium falciparum (isolate CDC / Honduras)) (UniProt Q27743); assay: PfLDH activity inhibition – cell lysate, 3D7 strain, counter-screen for P. falciparum growth inhibition project (AID 2304);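 note: 0% = vehicle and 100% = reference inhibitor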; conditions: P. falciparum 3D7 crude extract, LDH APAD/NBT absorbance; at 2 µM; active compounds read high
[4] = inhibition of 3D7 malaria parasite growth – strain 3D7 (AID 2306);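 note: 0% = DMSO wells and 100% = chloroquine plus artemisinin control wells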; conditions: P. falciparum 3D7 erythrocytic growth, LDH absorbance, 72 h; at 2 µM; active compounds read high
[5] = molecular target: Calcium-dependent protein kinase 1 (Plasmodium falciparum (isolate 3D7)) (UniProt P62344); assay: PfCDPK1 kinase inhibitors, biochemical, TCAMS library (AID 1159585; cut-off not given, nearly all actives have IC50 up to about 0.98 µM;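 note: inhibitors leave more ATP so luminescence rises with inhibition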); conditions: recombinant PfCDPK1, Kinase-Glo ATP depletion luminescence
[6] = molecular target: Plasmodium falciparum protein kinase 6 (PK6, PF3D7_1337100) (UniProt Q8IDW1); assay: PfPK6 kinase inhibitors, biochemical, TCAMS library (AID 1159586); conditions: recombinant PfPK6, Kinase-Glo ATP depletion luminescence
[7] = molecular target: Protein kinase 7 (PK7), Plasmodium falciparum 3D7 (PF3D7_0213400) (UniProt Q7YTF7); assay: inhibition of Plasmodium PK7 catalytic activity – biochemical, TCAMS antimalarial set, Kinase-Glo luminescence (AID 1159587); conditions: recombinant PfPK7, Kinase-Glo ATP depletion luminescence
[8] = molecular target: Calcium-dependent protein kinase 4 (Plasmodium falciparum (isolate 3D7)) (UniProt Q8IBS5); assay: PfCDPK4 kinase inhibitors, biochemical, TCAMS library (AID 1159588; cut-off not given, nearly all actives have IC50 up to about 0.91 µM); conditions: recombinant PfCDPK4, Kinase-Glo ATP depletion luminescence
Sequence of Calcium-dependent protein kinase 4 (Plasmodium falciparum (isolate 3D7)) (Q8IBS5 whole entry, looked up): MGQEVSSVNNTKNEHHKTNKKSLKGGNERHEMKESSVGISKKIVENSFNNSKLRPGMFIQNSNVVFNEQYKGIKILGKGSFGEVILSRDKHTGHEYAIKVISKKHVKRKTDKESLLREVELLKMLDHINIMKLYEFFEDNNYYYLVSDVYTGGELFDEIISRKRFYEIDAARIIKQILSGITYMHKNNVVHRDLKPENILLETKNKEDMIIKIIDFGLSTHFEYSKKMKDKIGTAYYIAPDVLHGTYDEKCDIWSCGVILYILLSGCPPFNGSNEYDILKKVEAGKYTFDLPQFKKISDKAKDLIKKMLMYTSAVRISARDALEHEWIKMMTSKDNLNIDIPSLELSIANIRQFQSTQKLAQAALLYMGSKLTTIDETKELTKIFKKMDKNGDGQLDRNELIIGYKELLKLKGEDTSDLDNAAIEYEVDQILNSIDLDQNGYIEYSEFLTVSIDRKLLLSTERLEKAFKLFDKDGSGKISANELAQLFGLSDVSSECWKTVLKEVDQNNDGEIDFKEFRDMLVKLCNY

Sequence of Protein kinase 7 (PK7), Plasmodium falciparum 3D7 (PF3D7_0213400) (Q7YTF7 1-343): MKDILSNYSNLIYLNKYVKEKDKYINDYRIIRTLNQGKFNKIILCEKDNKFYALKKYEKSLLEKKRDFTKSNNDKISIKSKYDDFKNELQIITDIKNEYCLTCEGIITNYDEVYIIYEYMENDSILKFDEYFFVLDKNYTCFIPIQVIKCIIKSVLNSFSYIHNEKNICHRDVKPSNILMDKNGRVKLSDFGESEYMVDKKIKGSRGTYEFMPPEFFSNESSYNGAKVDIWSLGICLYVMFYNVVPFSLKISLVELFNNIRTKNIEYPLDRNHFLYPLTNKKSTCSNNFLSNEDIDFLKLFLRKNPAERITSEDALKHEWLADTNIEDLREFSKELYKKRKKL
Sequence of L-lactate dehydrogenase (Plasmodium falciparum (isolate CDC / Honduras)) (Q27743 whole entry, looked up): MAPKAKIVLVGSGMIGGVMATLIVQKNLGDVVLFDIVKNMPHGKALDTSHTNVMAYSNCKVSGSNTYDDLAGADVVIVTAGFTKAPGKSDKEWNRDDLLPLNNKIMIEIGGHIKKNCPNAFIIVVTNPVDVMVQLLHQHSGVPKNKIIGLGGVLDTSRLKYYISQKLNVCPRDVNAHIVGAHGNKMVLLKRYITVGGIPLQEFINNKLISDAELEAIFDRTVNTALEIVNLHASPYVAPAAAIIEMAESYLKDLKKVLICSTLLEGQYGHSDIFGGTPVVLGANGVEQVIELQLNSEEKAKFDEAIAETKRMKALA
Sequence of Calcium-dependent protein kinase 1 (Plasmodium falciparum (isolate 3D7)) (P62344 whole entry, looked up): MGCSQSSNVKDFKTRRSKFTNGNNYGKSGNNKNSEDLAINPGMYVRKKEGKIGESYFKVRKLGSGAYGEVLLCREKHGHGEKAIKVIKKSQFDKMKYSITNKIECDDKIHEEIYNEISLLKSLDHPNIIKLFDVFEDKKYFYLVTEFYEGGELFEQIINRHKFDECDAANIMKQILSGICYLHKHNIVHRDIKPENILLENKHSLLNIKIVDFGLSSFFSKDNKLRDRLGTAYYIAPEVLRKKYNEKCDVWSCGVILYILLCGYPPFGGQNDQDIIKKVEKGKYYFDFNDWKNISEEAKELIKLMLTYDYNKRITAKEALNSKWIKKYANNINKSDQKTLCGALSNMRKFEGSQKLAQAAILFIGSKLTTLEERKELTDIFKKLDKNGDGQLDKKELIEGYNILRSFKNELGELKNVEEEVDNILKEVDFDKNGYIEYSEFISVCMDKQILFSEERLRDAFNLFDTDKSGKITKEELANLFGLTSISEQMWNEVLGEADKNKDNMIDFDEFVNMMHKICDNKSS
Sequence of Plasmodium falciparum protein kinase 6 (PK6, PF3D7_1337100) (Q8IDW1 1-305): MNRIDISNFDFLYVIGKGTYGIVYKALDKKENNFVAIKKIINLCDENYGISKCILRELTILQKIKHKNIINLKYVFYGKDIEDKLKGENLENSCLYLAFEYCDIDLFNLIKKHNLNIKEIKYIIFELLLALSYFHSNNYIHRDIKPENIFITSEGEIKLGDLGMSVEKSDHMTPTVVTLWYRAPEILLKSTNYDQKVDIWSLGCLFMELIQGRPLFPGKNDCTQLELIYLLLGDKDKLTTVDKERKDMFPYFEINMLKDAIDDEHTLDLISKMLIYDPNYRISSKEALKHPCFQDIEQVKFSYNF

Row | Compound | growth inhibition [1] | inhibition [2] | inhibition [3] | growth inhibition [4] | outcome [5] | outcome [6] | outcome [7] | outcome [8]
1 | O=C(Nc1cccc(CN2CCCN(Cc3ncc[nH]3)CC2)c1)c1ccc(-c2ccccc2)cc1 | 56% (active) | 23% | -5% | 101% (active) | inactive | inactive | inactive | inactive
2 | Cc1ccc(NC(=O)c2cc(Br)cc(N3CCCN(C)CC3)c2)cc1F | 1% | 15% | -2% | 87% (active) | inactive | inactive | inactive | inactive
3 | Cc1c(Oc2ccc(-n3ccnc3)cc2)ncnc1N1CCC2(CC1)CNCc1ccccc12 | 58% (active) | 26% | -3% | 95% (active) | inactive | inactive | inactive | inactive
4 | COc1ccc(NC(=O)[C@H](Cc2ccccc2)Nc2cc(C)nc(Nc3ccccc3)n2)cc1 | 92% (active) | 0% | 2% | 101% (active) | inactive | inactive | inactive | inactive
5 | Cc1[nH]nc2cc(Nc3ccnc(Nc4ccc(CN5CCOCC5)cc4)n3)ccc12 | 5% | 22% | -4% | 97% (active) | inactive | inactive | inactive | inactive
6 | Cc1ccc2[nH]c(-c3ccc(C(=O)NC4CCN(Cc5ccccc5)CC4)cc3)nc2c1C | 46% | 22% | -2% | 102% (active) | inactive | inactive | inactive | inactive
7 | c1ccc2c(NCCCCCCNc3ccnc4ccccc34)ccnc2c1 | 12% | 43% | 5% | 100% (active) | inactive | inactive | inactive | inactive
8 | O=C(CCCc1ccccc1)Nc1cccc(N2CCC(N3CCN(c4ccccc4O)CC3)CC2)c1 | 41% | 31% | -1% | 98% (active) | inactive | inactive | inactive | inactive
9 | COC(=O)[C@@H](NC(=O)[C@H](CC(C)C)Nc1ccc(C#N)c2ccccc12)c1ccc(O)cc1 | 87% (active) | 4% | 0% | 98% (active) | inactive | inactive | inactive | inactive
10 | Cn1cnc2c(Nc3ccncc3)nc(-c3ccc(OC(F)(F)F)cc3)nc21 | 65% (active) | 28% | -1% | 102% (active) | inactive | inactive | inactive | inactive
11 | Cc1cccc2[nH]c(-c3ccc(-c4ccc(CNCc5ccc(CN)cc5)cc4)s3)nc12 | 85% (active) | 4% | -8% | 101% (active) | inactive | inactive | inactive | inactive
12 | Cc1cc(-c2ccc(NC(=O)Nc3ccc4nccc(N5CCN(C)CC5)c4c3)cc2C)cc(C)n1 | 76% (active) | -2% | 4% | 100% (active) | inactive | inactive | inactive | inactive
13 | COc1ccc2nccc([C@@H](O)CN3CCC(NCc4cc5ccccc5[nH]c4=O)CC3)c2c1 | -3% | -6% | 3% | 97% (active) | inactive | inactive | inactive | inactive
14 | Oc1ccc(CCNc2nc(NCc3ccc4cc(Cl)ccc4c3)nc(N3CCNCC3)n2)cc1 | 38% | 14% | -3% | 92% (active) | inactive | inactive | inactive | inactive
15 | CC(C)(C)c1ccc(NC(=O)c2cccc(CN3CCN(Cc4cccc(O)c4)CC3)c2)cc1 | 3% | 28% | -2% | 92% (active) | inactive | inactive | inactive | inactive
16 | Cc1cccc2[nH]c(-c3ccc(-c4cccc(NC(=O)Nc5ccc(F)c(F)c5F)c4)cc3)nc12 | 89% (active) | 40% | 2% | 100% (active) | inactive | inactive | inactive | inactive
17 | Fc1cccc(COc2ccc(Nc3ncnc4ccc(C#C[C@H]5CCCN5)cc34)cc2Cl)c1 | 26% | 7% | -2% | 91% (active) | inactive | inactive | inactive | inactive
18 | Cc1ccc(OCCCON2C(N)=NC(N)=NC2(C)C)cc1C | 94% (active) | 57% (active) | 0% | 96% (active) | inactive | inactive | inactive | inactive
19 | CCN(CC)CCN(Cc1ccc(-c2ccc(C(F)(F)F)cc2)cc1)C(=O)c1ccc(-c2ccc(NC(=O)OC)cc2C)cc1 | 42% | 66% (active) | -6% | 93% (active) | inactive | inactive | inactive | inactive
20 | CC(C)NCc1ccc(-c2ccc(CN3CCCC(c4ccccc4)C3)cc2)c(C(=O)NC2Cc3ccccc3C2)c1 (stereo not drawn) | 64% (active) | 41% | 3% | 96% (active) | inactive | inactive | inactive | inactive
21 | O=c1cc(NCCCNCc2ccccc2-c2ccccc2)[nH]c2ccccc12 | 46% | 0% | -1% | 88% (active) | inactive | inactive | inactive | inactive

Row | Compound | growth inhibition [1] | inhibition [2] | inhibition [3] | growth inhibition [4] | outcome [5] | outcome [6] | outcome [7] | outcome [8]
22 | N#Cc1ccc2c(c1)CN(C1CCC(NC(=O)C3=Cc4cc(Cl)ccc4OC3)CC1)CCC2 (stereo not drawn) | 8% | -5% | 2% | 93% (active) | inactive | inactive | inactive | inactive
23 | CCCc1cc(NC2CCN(C)CC2)nc(Nc2ccc(C)cc2)n1 | 20% | 25% | -1% | 101% (active) | inactive | inactive | inactive | inactive
24 | Cc1ccc(NC(=O)Nc2ccc(Cl)c(C(F)(F)F)c2)cc1-c1ccc(C(=O)Nc2ccncc2)cc1 | 99% (active) | 77% (active) | 3% | 99% (active) | inactive | inactive | inactive | inactive
25 | CCc1ccc(CN2CCC(CNC(=O)c3cc(-c4cccc(C(F)(F)F)c4)cs3)C2)cc1 (stereo not drawn) | 48% | 45% | 2% | 97% (active) | inactive | inactive | inactive | inactive
26 | CN(C)CCNC(=O)c1csc(Nc2ccc(Cl)c(Cl)c2)n1 | 100% (active) | 4% | -3% | 100% (active) | inactive | inactive | inactive | inactive
27 | CC(C)CNC(=O)c1cncc(-c2ccc(CN(C)C3CCN(C)CC3)cc2)c1 | 84% (active) | 15% | -1% | 101% (active) | inactive | inactive | inactive | inactive
28 | c1ccc2[nH]c(-c3ccc(-c4ccc(CN5CCCCC5)cc4)s3)nc2c1 | 69% (active) | 41% | 2% | 102% (active) | inactive | inactive | inactive | inactive
29 | O=S(=O)(/C=C/c1ccccc1)N(Cc1ccc(-c2ccc(CNCCOc3ccccc3)cc2)cc1)CC1CCCCN1 (stereo not drawn) | 95% (active) | 99% (active) | 4% | 99% (active) | inactive | inactive | inactive | inactive
30 | Fc1cc(Cl)ccc1Nc1ccnc(Nc2ccc3cn[nH]c3c2)n1 | 56% (active) | 8% | -3% | 97% (active) | inactive | inactive | inactive | inactive
31 | COc1ccc(-c2ccc(NC(=O)c3cccc(F)c3)cc2)cc1CNC(C)C | 14% | 17% | -2% | 97% (active) | inactive | inactive | inactive | inactive
32 | COCCCNC(=O)C1CCN(C(c2ccc(Cl)cc2)c2ccc(Cl)cc2)CC1 | 63% (active) | 5% | 0% | 91% (active) | inactive | inactive | inactive | inactive
33 | CCOCc1cnc(C)nc1NCC(=O)c1c(C)[nH]c2cc(C)ccc12 | 76% (active) | 8% | 4% | 89% (active) | inactive | inactive | inactive | inactive
34 | COc1ccc(C2(CNCC(O)c3cccc([N+](=O)[O-])c3)CCCCC2)cc1OC (stereo not drawn) | 85% (active) | -2% | 3% | 95% (active) | inactive | inactive | inactive | inactive
35 | CCC(C)CNC(=O)CN1CN(c2ccccc2)C2(CCN(C(=O)c3ccc(Br)cc3)CC2)C1=O (stereo not drawn) | 88% (active) | 10% | -2% | 88% (active) | inactive | inactive | inactive | inactive
36 | Cc1cc(NCCCCCCN)nc(Nc2ccc(Cl)cc2)n1 | 26% | 25% | 1% | 100% (active) | inactive | inactive | inactive | inactive
37 | CCOC(=O)c1cnc2cc(N3CCCC3)c(Cl)cc2c1OCC | 97% (active) | 0% | -2% | 97% (active) | inactive | inactive | inactive | inactive
38 | Cc1ccc(Nc2nccc(NCC(O)c3cccc(C)c3)n2)cc1 (stereo not drawn) | 23% | 22% | 0% | 90% (active) | inactive | inactive | inactive | inactive
39 | Cc1cccc2[nH]c(-c3ccc(-c4cccc(C(=O)NCCN5CCCC5)c4)s3)nc12 | 2% | 22% | 4% | 94% (active) | inactive | inactive | inactive | inactive
40 | O=C1COc2ccc(CNC3CCC(O)(CCc4ccnc5cc6c(cc45)OCCO6)CC3)nc2N1 (stereo not drawn) | -1% | -5% | -6% | 92% (active) | inactive | inactive | inactive | inactive
41 | CN(CCCc1c[nH]c2ccccc12)CCC1CCC(NC(=O)/C=C/c2ccc(Cl)c(Cl)c2)CC1 (stereo not drawn) | 63% (active) | 38% | -3% | 99% (active) | inactive | inactive | inactive | inactive
